# According to PubChem BioAssay:
# Several values for one entry are separate records, joined by “and”; a condition that tells them apart may be missing. Equal values may be shown once. Results filed as inconclusive are left out. For part of these data: Results with a measured potency or affinity are listed apart. Activity calls are given as the source filed them. Unless noted, no rule for the calls is given here.
# Columns and labels:
# [1] = restoration of touch response, mutant HTT neurons – whole organism, C. elegans mechanosensory neurons, N-terminal huntingtin (AID 1599); settings: C. elegans polyQ-huntingtin mechanosensory neurons, stronger effect = higher value
# [2] = GFP-Q80 aggregate reduction, neuronal-like cells, cell-based, NGF-treated PC12, GFPQ80 (AID 1614); settings: PC12 NGF-treated GFP-polyQ80 inclusion reduction;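 also: lower means fewer inclusions and 0 means no inclusions at all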
# [3] = 75Q-TubH aggregate inhibition, S. cerevisiae, yeast (AID 1616); settings: S. cerevisiae 75Q-TubH polyglutamine aggregation suppression; stronger effect = higher value
# [4] = compounds altering viability of human ES cells (AID 493140); settings: human embryonic stem cell survival screen; stronger effect = higher value;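 also: cells exposed to compounds for four days before counting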
# [5] = tested on: Hepatitis C virus NS3 helicase; assay: blockers of NS3h binding to ssDNA – biochemical, fluorescence polarization, LOPAC1280 library, primary screen (AID 687035; in the data active = inhibition above about 37%); settings: Purified HCV NS3 helicase, Cy5-dT15 ssDNA binding fluorescence polarization; stronger effect = higher value; concentration not given here
# [6] = compounds altering Cy5-DNA-NS3h complex signal – biochemical, LOPAC1280, artefact control for HCV NS3 helicase inhibitor project (AID 687037); settings: Cy5-DNA-NS3h complex fluorescence interference counterscreen
# [7] = viability loss in pontine glioma line – cell-based, SU-DIPG-XVII, MIPE5.0, CellTiter-Glo, qHTS, dose response (AID 1347060; cut-off not given, nearly all actives have AC50 up to about 26 µM); settings: CellTiter-Glo ATP luminescence
# [8] = growth inhibition of DIPG cells – cell-based, MIPE4.0 library, CellTiter-Glo luminescence, qHTS (AID 1347066; cut-off not given, nearly all actives have AC50 up to about 30 µM;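 also: cells exposed to compound for 48 hours before readout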); settings: SU-DIPG-VI viability, CellTiter-Glo ATP luminescence
# [9] = JHH-DIPG-1 glioma cell viability, MIPE5.0 library, CellTiter-Glo luminescence, qHTS (AID 1347067; cut-off not given, nearly all actives have AC50 up to about 26 µM;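 also: cells exposed to compound for 48 hours before readout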); settings: JHH-DIPG-1 glioma viability, CellTiter-Glo ATP luminescence
# [10] = growth inhibition of DIPG cells – cell-based, MIPE5.0 library, qHTS (AID 1347068; cut-off not given, nearly all actives have IC50 up to about 30 µM); settings: SU-DIPG-XXV viability
# [11] = blockers of cellular phospholipid synthesis – cell-based, LOPAC library, screen 4, primary screen (AID 1347384); settings: animal cells, phospholipid biosynthesis inhibition screen; at 10 µM
# [12] = viability loss in pontine glioma line – cell-based, SU-DIPG-XIII, MIPE4.0, CellTiter-Glo, qHTS, dose response (AID 1347061; cut-off not given, nearly all actives have AC50 up to about 37 µM;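 also: cells exposed to compound for 48 hours before readout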); settings: CellTiter-Glo ATP luminescence
# [13] = viability loss in pontine glioma line – cell-based, JHH-DIPG-1, MIPE4.0, CellTiter-Glo, qHTS, dose response (AID 1347062; cut-off not given, nearly all actives have AC50 up to about 27 µM;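 as to AC50: cells exposed to compound for two days before readout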); settings: JHH-DIPG-1 viability, CellTiter-Glo ATP luminescence
# [14] = viability loss in pontine glioma line – cell-based, SU-DIPG-XXV, MIPE5.0, CellTiter-Glo, qHTS, dose response (AID 1347065; cut-off not given, nearly all actives have AC50 up to about 26 µM;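 also: cells exposed to compound for 48 hours before ATP readout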); settings: CellTiter-Glo ATP luminescence
# [15] = viability loss in pontine glioma line – cell-based, SU-DIPG-IV, MIPE4.0, CellTiter-Glo, qHTS, dose response (AID 1347063; cut-off not given, nearly all actives have AC50 up to about 30 µM;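 also: compound exposure lasted 48 hours before the viability readout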); settings: CellTiter-Glo ATP luminescence
# [16] = growth inhibition, single agents and combos, LFS_MB_1R, cell-based, cisplatin or BGB combos, synergistic combos for chromothripsis tumors (AID 1671452; in the data active = inhibition above about 80%;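 also: cells exposed for 96 hours before readout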); settings: LFS_MB_1R medulloblastoma cells, stronger effect = higher value
# [17] = growth inhibition, MDA-MB-436, cell-based, BGB or cisplatin combos, synergistic combos for chromothripsis tumors (AID 1671458); settings: MDA-MB-436 breast carcinoma growth inhibition, drug combinations, stronger effect = higher value;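 also: cells exposed for 96 hours; 0% = vehicle DMSO and 100% = killing by high DMSO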
# [18] = BT084 cell growth, single and combined drugs, ICGC_MB145, cisplatin and BGB IC40 combos (AID 1671461; in the data active = inhibition above about 80%;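 also: cells exposed to drugs for 96 hours; 0% = vehicle DMSO and 100% = high DMSO full killing control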); settings: BT084 medulloblastoma cells, drug combinations, stronger effect = higher value
# [19] = RCMB18 cell growth, single agent and combined, cisplatin and BGB IC40 combos (AID 1671462; in the data active = inhibition above about 80%;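 also: cells exposed to compound for four days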); settings: RCMB18 medulloblastoma cells, stronger effect = higher value
# [20] = CRL1545 cell growth, single agent and combined, cisplatin and BGB IC20 combos (AID 1671464; in the data active = inhibition above about 80%;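 also: cells exposed to compound for 96 hours before readout; 0% = vehicle DMSO and 100% = high DMSO killing control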); settings: CRL1545 osteosarcoma cells, stronger effect = higher value
# [21] = measured here: combination with cisplatin, at 0.5 µM
compound,measurement,setting,value
NC12CC3CC(CC(C3)C1)C2,rescue above control,[1],-3.19
same,inclusion score,[2],2
same,aggregation suppression score,[3],1.59
same,survival,[4],4.42 (inactive)
same,inhibition,[5],-1% (inactive)
same,fluorescence ratio (interference),[6],0.9 (inactive)
same,outcome,[7],inactive
same,outcome,[8],inactive
same,outcome,[9],inactive
same,outcome,[10],inactive
same,outcome,[11],inactive
c1ccc([C@H]2CN3CCSC3=N2)cc1,rescue above control,[1],-9.67
same,inclusion score,[2],1.5
same,aggregation suppression score,[3],1.54
same,survival,[4],17.8 (inactive) and 98.4 (inactive)
same,inhibition,[5],-1% (inactive)
same,fluorescence ratio (interference),[6],1 (inactive)
same,outcome,[7],inactive
same,outcome,[12],inactive
same,outcome,[13],inactive
same,outcome,[14],inactive
same,outcome,[9],inactive
same,outcome,[10],inactive
same,outcome,[11],inactive
N=C(N)c1ccc(OCCCCCOc2ccc(C(=N)N)cc2)cc1,rescue above control,[1],0
same,aggregation suppression score,[3],0.265
same,survival,[4],0.583 (inactive)
same,outcome,[13],inactive
same,AC50,[14],11.8 µM (active)
same,outcome,[8],inactive
same,outcome,[11],inactive
Clc1cccc(Cl)c1NC1=NCCN1,rescue above control,[1],13.6
same,inclusion score,[2],2
same,aggregation suppression score,[3],1.85
same,survival,[4],20.8 (inactive)
same,inhibition,[5],-4% (inactive)
same,fluorescence ratio (interference),[6],1 (inactive)
same,outcome,[12],inactive
same,outcome,[13],inactive
same,outcome,[8],inactive
same,outcome,[11],inactive
CN1C(C(=O)Nc2ccccn2)=C(O)c2ccccc2S1(=O)=O,rescue above control,[1],9.46
same,inclusion score,[2],2
same,aggregation suppression score,[3],0.134
same,survival,[4],20 (inactive)
same,inhibition,[5],-1% (inactive)
same,fluorescence ratio (interference),[6],1 (inactive)
same,outcome,[7],inactive
same,outcome,[12],inactive
same,outcome,[13],inactive
same,outcome,[14],inactive
same,outcome,[8],inactive
same,outcome,[9],inactive
same,outcome,[10],inactive
same,outcome,[11],inactive
CC[C@H](C)C(=O)O[C@H]1C[C@@H](C)C=C2C=C[C@H](C)[C@H](CC[C@@H]3C[C@@H](O)CC(=O)O3)[C@H]21,rescue above control,[1],-2.24
same,aggregation suppression score,[3],0.603
same,survival,[4],2.08 (inactive)
same,outcome,[12],inactive
same,outcome,[14],inactive
same,outcome,[8],inactive
same,outcome,[10],inactive
CCN(CC)CCCC(C)Nc1ccnc2cc(Cl)ccc12 (stereo unspecified),rescue above control,[1],4.09
same,inclusion score,[2],2
same,aggregation suppression score,[3],1.49
same,survival,[4],6.67 (inactive)
same,inhibition,[5],-3% (inactive)
same,fluorescence ratio (interference),[6],1 (inactive)
same,AC50,[12],0.00833 µM (active)
same,outcome,[14],inactive
same,outcome,[9],inactive
same,outcome,[10],inactive
same,outcome,[11],inactive
Cc1noc(NS(=O)(=O)c2ccc(N)cc2)c1C,rescue above control,[1],-13
same,inclusion score,[2],2
same,aggregation suppression score,[3],1.13
same,survival,[4],8.25 (inactive)
same,outcome,[12],inactive
same,outcome,[13],inactive
same,outcome,[15],inactive
same,outcome,[8],inactive
CC(C)NCC(O)c1ccc(O)c(O)c1 (stereo unspecified),rescue above control,[1],7.5
same,inclusion score,[2],2
same,aggregation suppression score,[3],1.28
same,survival,[4],4.58 (inactive) and 3.08 (inactive)
same,inhibition,[5],-3% (inactive)
same,fluorescence ratio (interference),[6],1 (inactive)
same,outcome,[7],inactive
same,AC50,[13],1.48 µM (active)
same,outcome,[14],inactive
same,outcome,[8],inactive
same,outcome,[9],inactive
same,outcome,[10],inactive
same,outcome,[11],inactive
Oc1ccc(/C=C/c2cc(O)cc(O)c2)cc1,survival,[4],13.8 (inactive)
same,inhibition,[5],-3% (inactive)
same,fluorescence ratio (interference),[6],1 (inactive)
same,outcome,[13],inactive
same,outcome,[8],inactive
same,outcome,[9],inactive
same,outcome,[11],inactive
CCC1(c2ccccc2)C(=O)NCNC1=O,rescue above control,[1],-6.81
same,inclusion score,[2],2
same,aggregation suppression score,[3],1.22
same,survival,[4],5.92 (inactive)
same,inhibition,[5],1% (inactive)
same,fluorescence ratio (interference),[6],1 (inactive)
same,outcome,[7],inactive
same,AC50,[13],8.33 µM (active)
same,AC50,[15],5.9 µM (active)
same,outcome,[14],inactive
same,outcome,[8],inactive
same,outcome,[9],inactive
same,outcome,[10],inactive
same,outcome,[11],inactive
c1ccc(CC2=NCCN2)cc1,rescue above control,[1],-6.48
same,inclusion score,[2],2
same,aggregation suppression score,[3],1.3
same,survival,[4],21.6 (inactive)
CN(C)CCCN1c2ccccc2CCc2ccc(Cl)cc21,aggregation suppression score,[3],0.939
same,survival,[4],4.17 (inactive)
same,inhibition,[5],-4% (inactive)
same,fluorescence ratio (interference),[6],1 (inactive)
same,outcome,[7],inactive
same,AC50,[12],0.662 µM (active)
same,AC50,[13],9.35 µM (active)
same,AC50,[15],18.7 µM (active)
same,outcome,[10],inactive
same,outcome,[11],inactive
CCN(CCO)CCCC(C)Nc1ccnc2cc(Cl)ccc12 (stereo unspecified),rescue above control,[1],-3.82
same,inclusion score,[2],1.5
same,aggregation suppression score,[3],1.3
same,outcome,[7],inactive
same,outcome,[12],inactive
same,outcome,[13],inactive
same,outcome,[15],inactive
same,outcome,[8],inactive
same,outcome,[9],inactive
same,outcome,[10],inactive
CC1=C(CC(=O)O)c2cc(F)ccc2/C1=C\c1ccc(S(C)=O)cc1 (stereo unspecified),rescue above control,[1],-1.24
same,inclusion score,[2],2
same,aggregation suppression score,[3],1.01
same,inhibition,[5],1% (inactive)
same,fluorescence ratio (interference),[6],1 (inactive)
same,outcome,[7],inactive
same,AC50,[12],20.9 µM (active)
same,outcome,[14],inactive
same,outcome,[8],inactive
same,outcome,[9],inactive
same,outcome,[10],inactive
same,outcome,[11],inactive
Nc1nc2c(ncn2COCCO)c(=O)[nH]1,rescue above control,[1],0.24
same,inclusion score,[2],2
same,aggregation suppression score,[3],1.27
same,survival,[4],18.2 (inactive)
same,inhibition,[5],-2% (inactive)
same,fluorescence ratio (interference),[6],1 (inactive)
same,outcome,[7],inactive
same,outcome,[12],inactive
same,outcome,[13],inactive
same,outcome,[15],inactive
same,outcome,[14],inactive
same,outcome,[9],inactive
same,outcome,[10],inactive
same,outcome,[11],inactive
same,inhibition,[16]; at 0.5 µM,-33.9% (inactive) and -12.8% (inactive)
same,inhibition,"[16]; measured here: combination with BGB IC40, at 0.05 µM",-30% and -19.3%
same,inhibition,[16]; [21],-22.8% and -6.62%
same,inhibition,"[16]; measured here: combination with cisplatin, at 5 µM",-40.1% and -62.2%
same,inhibition,[17]; at 0.5 µM,-28.5% (inactive) and -3.5% (inactive)
same,inhibition,"[17]; measured here: BGB combination, at 0.5 µM",-28% and -11%
same,inhibition,"[17]; measured here: BGB combination, at 5 µM",-21.3% and -10.7%
same,inhibition,"[17]; measured here: cisplatin combination, at 0.5 µM",-47.5% and -0.282%
same,inhibition,"[17]; measured here: cisplatin combination, at 5 µM",-36.3% and -17.4%
same,inhibition,[18]; at 0.5 µM,-21.3% (inactive) and -1.95% (inactive)
same,inhibition,"[18]; cisplatin combination, at 0.5 µM",-12.5% and -17.2%
same,inhibition,"[18]; cisplatin combination, at 5 µM",-6.79% and -8.03%
same,inhibition,"[18]; measured here: BGB IC40 combination 0.05 uM, at 0.05 µM",-1.08% and -21.3%
same,inhibition,"[18]; single agent, at 5 µM",-0.642% and -9.5%
same,inhibition,[19]; at 0.5 µM,-24.6% (inactive) and -1.99% (inactive)
same,inhibition,"[19]; cisplatin combo, at 5 µM",-16.8% and -20.6%
same,inhibition,"[19]; measured here: BGB IC40 combination, at 0.05 µM",-28.4% and 4.2%
same,inhibition,[19]; [21],-35.4% and 12.7%
same,inhibition,"[19]; single agent, at 5 µM",-21.5% and -6.99%
same,inhibition,[20]; at 0.5 µM,-37.7% (inactive) and -21.2% (inactive)
same,inhibition,"[20]; measured here: with BGB IC20 combination, at 0.5 µM",-17.4% and -24.8%
same,inhibition,"[20]; measured here: with cisplatin IC20 combination, at 0.5 µM",-51.3% and -21.4%
same,inhibition,"[20]; single agent, at 0.05 µM",-59.2% and 3.53%
same,inhibition,"[20]; single agent, at 5 µM",-38.1% and -22.9%
O=C1CCC(N2C(=O)c3ccccc3C2=O)C(=O)N1 (stereo unspecified),rescue above control,[1],21.9
same,inclusion score,[2],2
same,aggregation suppression score,[3],1.48
same,survival,[4],19.2 (inactive)
same,inhibition,[5],-6% (inactive)
same,fluorescence ratio (interference),[6],1 (inactive)
same,outcome,[12],inactive
same,outcome,[15],inactive
same,outcome,[8],inactive
same,outcome,[9],inactive
same,outcome,[10],inactive
same,outcome,[11],inactive
